Here are results for 5 compounds from the supplement of paper PMC11402862.

Molecules are shown by their SMILES.

The experiment relates to PPARalpha LBD (GAL4 fusion). Description: luciferase reporter transactivation, fold of solvent control; higher = stronger receptor activation. To be noted: HEK293T, exposure time: 24 h. Here is the method: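 HEK293T cells were transiently transfected with a GAL4-DBD fused to the ligand-binding domain of a human nuclear receptor (PPARα, PPARγ, PPARδ, FXR, LXRα, PXR, RARα or CAR), the GAL4-(UAS)5-TK firefly luciferase reporter and a Renilla luciferase normalisation plasmid. Cells were exposed to compound for 24 h in 0.5% DMSO. Firefly/Renilla luciferase was expressed as fold of the solvent control (=1). Values are the mean of 2-3 biological replicates; receptor agonists were used as positive controls.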
For orientation: In a reporter assay the amount or activity of a reporter protein is the signal.

On to `O=C(O)C(F)(F)C(F)(F)C(F)(F)C(F)(F)F` [perfluoropentanoic acid], for which the luciferase reporter transactivation is, setting by setting: (concentration: 1 µM) 1.14; (concentration: 5 µM) 1.05; (concentration: 10 µM) 1.12; (concentration: 25 µM) 1.18; (concentration: 50 µM) 1.15; (concentration: 100 µM) 1.31. The luciferase reporter transactivation is, setting by setting: (concentration: 250 µM) 1.35; (concentration: 500 µM) 1.58.
Regarding `CC(C)(Sc1ccc(CCN(CCCCC2CCCCC2)C(=O)NC2CCCCC2)cc1)C(=O)O`, for the setting “concentration: 1 µM”, the luciferase reporter transactivation amounted to 46.
`OCCC(F)(F)C(F)(F)C(F)(F)C(F)(F)C(F)(F)C(F)(F)F` [6:2 fluorotelomer alcohol]: the luciferase reporter transactivation (concentration: 1 µM) was found to be 0.709; the luciferase reporter transactivation (concentration: 5 µM) is 0.741; the luciferase reporter transactivation (concentration: 10 µM) was 0.818; the luciferase reporter transactivation (concentration: 25 µM) was found to be 0.925; the luciferase reporter transactivation (concentration: 50 µM) was 0.748; the luciferase reporter transactivation (concentration: 100 µM) was 0.765. The luciferase reporter transactivation amounted to 0.656 (concentration: 250 µM) and 0.825 (concentration: 500 µM).
`O=S(=O)(O)CCC(F)(F)C(F)(F)C(F)(F)C(F)(F)C(F)(F)C(F)(F)C(F)(F)C(F)(F)F` [8:2 fluorotelomer sulfonic acid] came in with a luciferase reporter transactivation (concentration: 1 µM) of 1.07; a luciferase reporter transactivation (concentration: 5 µM) of 1.09; a luciferase reporter transactivation (concentration: 10 µM) of 1.18; a luciferase reporter transactivation (concentration: 25 µM) of 1.29; a luciferase reporter transactivation (concentration: 50 µM) of 1.33; a luciferase reporter transactivation (concentration: 100 µM) of 1.97. The luciferase reporter transactivation was 1.6 (concentration: 250 µM) and 1.31 (concentration: 500 µM).
`O=S(=O)(O)CCC(F)(F)C(F)(F)C(F)(F)C(F)(F)C(F)(F)C(F)(F)F` [6:2 fluorotelomer sulfonic acid] yielded a luciferase reporter transactivation (concentration: 1 µM) of 1.06; a luciferase reporter transactivation (concentration: 5 µM) of 0.983; a luciferase reporter transactivation (concentration: 10 µM) of 1.08; a luciferase reporter transactivation (concentration: 25 µM) of 1.08; a luciferase reporter transactivation (concentration: 50 µM) of 1.13; a luciferase reporter transactivation (concentration: 100 µM) of 1.78.
